# Laboratory results: PubChem BioAssay (NCI)
# This is part of a sample that, as a whole, favours compounds with a hit. Of some 79,000 tested, about 15% had one in any assay. Unmarked numbers belong to inactive results. Activity calls are given as the source filed them. Rule as the data show it: active = growth inhibition above about 70%; inactive = the rest.
# Experiment: NCI Yeast Anticancer Drug Screen. Data for the sgs1 mgt1 strain (AID 161);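 also: 0% = growth of cultures given vehicle only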
# Conditions: S. cerevisiae sgs1 mgt1 strain, at 5.0 µM (retest, dose inferred, filed as 0.5), hits give high values
# How it was run: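 Read-out: growth inhibition vs vehicle controls. Cells: mutant yeast strain deficient in DNA damage repair.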
row,SMILES,growth inhibition
1,COC(=O)/C=C/c1cccc[n+]1[O-],4%
2,CN(C)CCCNc1c(C#N)[n+]([O-])c2cc(Cl)ccc2[n+]1[O-],60%
3,Cc1c(N=Nc2ccc(Br)cc2)c(-c2ccccc2)nn1C(N)=S,7%
4,COc1cc2c(c(OC)c1OC)-c1ccc(O)c(=O)cc1C(N=Cc1ccccc1)CC2 (centres undefined),-8%
5,CCC(C)SC1SCC2C(=O)N(C)C3(CC3C)C(=O)OCC(NC(=O)c3nc4ccccc4cc3O)C(=O)NC(C)C(=O)N(C)C1C(=O)N(C)C1(CC1C)C(=O)OCC(NC(=O)c1nc3ccccc3cc1O)C(=O)NC(C)C(=O)N2C (centres undefined),80% (active)
6,O=C(N/C(=C\c1ccc2c(c1)OCO2)c1nc2ccccc2s1)c1ccccc1,38%
7,CCCC/C=C1/CCC(CN(C)C)C1=O (centres undefined),16%
8,O=C(O)c1cc2c(cc1CC(Cc1ccc3c(c1)CCCC3)C(=O)O)CCCC2 (centres undefined),19%
9,CCNC(=O)COc1ccc(Cl)cc1Cl,0%
10,Fc1ccc(OCCC(Cn2ccnc2)c2ccc(Cl)cc2Cl)cc1 (centres undefined),71% (active)
11,Cc1ccc(NC(=O)/C(CC(=O)c2sc(Nc3ccc(Cl)c(Cl)c3)nc2C)=N\Nc2ccc([N+](=O)[O-])cc2[N+](=O)[O-])c(C)c1,5%
12,Oc1ccc(C/C=C/c2ccccc2)cc1O,13%
13,CC(=O)OC1=CC2=CCC3C(CCC4(C)C(C(C)=O)CCC34)C2(C)CC1 (centres undefined),-6%
14,CCCCNc1ccc(-c2c(N)nc(N)nc2CC)cc1[N+](=O)[O-],-9%
